This note sets out measurements from publication PMC7862700, “An all-to-all approach to the identification of sequence-specific readers for epigenetic DNA modifications on cytosine”.

What all share (assay): DAPPL (digital affinity profiling via proximity ligation, sequencing); 10 mM Tris-HCl pH 7.5, 50 mM NaCl, 1 mM DTT, 4% glycerol, room temperature, 30 min; GST-TFs on glutathione beads, 16-mer random dsDNA library, 0.1% formaldehyde crosslink after washing; high values mean tight binding
Holding throughout (conditions): protein: recombinant; tags: N-terminal GST; dsDNA, one strand shown

The target in one assay is T1, ERF (Homo sapiens, UniProt P50548 1-548).
T1 sequence: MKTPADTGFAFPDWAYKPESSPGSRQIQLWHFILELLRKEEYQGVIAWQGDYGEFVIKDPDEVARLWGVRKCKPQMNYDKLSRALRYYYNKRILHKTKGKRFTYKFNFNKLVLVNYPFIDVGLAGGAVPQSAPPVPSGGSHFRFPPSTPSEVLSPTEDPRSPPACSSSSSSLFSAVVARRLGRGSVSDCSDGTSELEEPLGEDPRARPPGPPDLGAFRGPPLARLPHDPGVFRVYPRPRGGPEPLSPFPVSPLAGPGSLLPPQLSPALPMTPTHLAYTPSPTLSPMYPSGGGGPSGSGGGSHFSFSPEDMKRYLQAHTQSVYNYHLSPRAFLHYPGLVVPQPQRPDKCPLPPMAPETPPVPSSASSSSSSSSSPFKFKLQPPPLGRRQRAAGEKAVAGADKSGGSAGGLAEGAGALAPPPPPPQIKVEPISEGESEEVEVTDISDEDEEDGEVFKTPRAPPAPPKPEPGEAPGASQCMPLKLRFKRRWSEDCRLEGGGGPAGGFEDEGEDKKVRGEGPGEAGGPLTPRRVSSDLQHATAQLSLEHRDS
In outline:
(§1)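 Binding signal is given per hexamer as its read frequency for a factor divided by its frequency in the tag-only sample. GST-fused human transcription factors were expressed in yeast, captured on glutathione beads, barcoded with DNA and pooled with that sample, then incubated with 200 nmole of a 16-mer random double-stranded DNA library in Tris/NaCl/DTT/glycerol buffer for 30 min at room temperature. The pools were then washed, crosslinked, proximity-ligated, amplified by PCR and sequenced on an Illumina NextSeq500.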

For another assay, the target named is T2, ETV3L (Homo sapiens, UniProt Q6ZN32 1-361).
T2 sequence: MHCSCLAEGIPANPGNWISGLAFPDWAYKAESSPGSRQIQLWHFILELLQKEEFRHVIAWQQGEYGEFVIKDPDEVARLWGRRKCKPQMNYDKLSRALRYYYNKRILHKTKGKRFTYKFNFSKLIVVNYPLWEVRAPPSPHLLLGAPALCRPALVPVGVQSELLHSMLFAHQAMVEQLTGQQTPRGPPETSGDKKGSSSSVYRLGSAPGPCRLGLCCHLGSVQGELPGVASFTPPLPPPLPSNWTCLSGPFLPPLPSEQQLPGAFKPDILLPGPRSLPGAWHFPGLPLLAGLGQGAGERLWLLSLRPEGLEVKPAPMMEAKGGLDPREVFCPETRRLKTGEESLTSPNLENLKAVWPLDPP
In outline: as §1

The next assay addresses T3, ETS2 (Homo sapiens, UniProt P15036 1-469).
T3 sequence: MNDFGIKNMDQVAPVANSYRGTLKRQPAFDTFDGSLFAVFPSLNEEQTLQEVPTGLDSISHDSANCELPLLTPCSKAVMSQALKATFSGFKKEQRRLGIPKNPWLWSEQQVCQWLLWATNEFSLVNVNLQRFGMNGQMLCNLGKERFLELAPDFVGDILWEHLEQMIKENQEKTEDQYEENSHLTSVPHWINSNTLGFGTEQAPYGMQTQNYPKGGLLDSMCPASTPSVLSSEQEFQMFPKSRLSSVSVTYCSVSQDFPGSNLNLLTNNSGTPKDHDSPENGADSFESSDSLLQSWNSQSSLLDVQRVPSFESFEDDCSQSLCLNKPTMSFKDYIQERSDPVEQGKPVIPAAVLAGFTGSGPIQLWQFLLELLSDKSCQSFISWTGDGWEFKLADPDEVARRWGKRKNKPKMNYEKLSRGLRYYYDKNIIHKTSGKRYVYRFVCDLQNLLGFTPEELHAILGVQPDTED
In outline:
as §1

Another assay deals with T4, SPDEF (Homo sapiens, UniProt O95238 1-335).
T4 sequence: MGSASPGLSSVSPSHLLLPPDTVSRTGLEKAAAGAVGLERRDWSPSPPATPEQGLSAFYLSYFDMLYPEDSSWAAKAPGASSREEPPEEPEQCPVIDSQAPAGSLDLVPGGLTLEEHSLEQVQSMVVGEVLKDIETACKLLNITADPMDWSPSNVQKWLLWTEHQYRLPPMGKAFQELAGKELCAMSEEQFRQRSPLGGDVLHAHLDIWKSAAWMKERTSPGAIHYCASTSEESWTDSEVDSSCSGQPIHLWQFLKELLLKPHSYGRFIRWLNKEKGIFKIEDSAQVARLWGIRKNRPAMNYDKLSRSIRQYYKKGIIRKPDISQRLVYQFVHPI
In outline:
as §1

The target of another assay is T5, ETV7 (Homo sapiens, UniProt Q9Y603 1-341).
T5 sequence: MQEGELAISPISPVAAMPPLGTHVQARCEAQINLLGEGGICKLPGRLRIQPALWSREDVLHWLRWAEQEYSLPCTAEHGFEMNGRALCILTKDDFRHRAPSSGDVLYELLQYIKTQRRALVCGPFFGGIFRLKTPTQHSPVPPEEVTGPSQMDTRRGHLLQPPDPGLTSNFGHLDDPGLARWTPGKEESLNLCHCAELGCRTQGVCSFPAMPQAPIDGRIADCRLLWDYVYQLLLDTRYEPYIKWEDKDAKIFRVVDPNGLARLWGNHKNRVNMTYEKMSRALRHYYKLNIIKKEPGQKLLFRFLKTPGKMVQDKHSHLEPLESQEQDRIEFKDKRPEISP
In outline: as §1

The next assay has as its target T6, ELF5 (Homo sapiens, UniProt Q9UKW6-2 1-255).
T6 sequence: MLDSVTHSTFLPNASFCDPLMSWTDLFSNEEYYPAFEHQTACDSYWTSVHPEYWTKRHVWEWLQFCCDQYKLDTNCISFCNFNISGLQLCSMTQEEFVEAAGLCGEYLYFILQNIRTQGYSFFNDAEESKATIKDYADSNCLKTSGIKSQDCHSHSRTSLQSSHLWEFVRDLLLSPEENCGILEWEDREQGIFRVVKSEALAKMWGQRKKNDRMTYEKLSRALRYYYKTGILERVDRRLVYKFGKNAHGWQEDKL
In a few lines: as §1

Another assay has as its target T7, ETV3 (Homo sapiens, UniProt P41162-2 1-143).
T7 sequence: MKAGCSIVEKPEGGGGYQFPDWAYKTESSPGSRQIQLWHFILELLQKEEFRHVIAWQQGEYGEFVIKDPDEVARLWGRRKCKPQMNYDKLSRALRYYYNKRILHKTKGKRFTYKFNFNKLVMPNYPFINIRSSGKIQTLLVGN
In a few lines: as §1

For another assay, the target named is ETV6 (Homo sapiens, UniProt P41212 1-452). In a few lines:
as §1

ETV6, sequence (P41212 whole entry): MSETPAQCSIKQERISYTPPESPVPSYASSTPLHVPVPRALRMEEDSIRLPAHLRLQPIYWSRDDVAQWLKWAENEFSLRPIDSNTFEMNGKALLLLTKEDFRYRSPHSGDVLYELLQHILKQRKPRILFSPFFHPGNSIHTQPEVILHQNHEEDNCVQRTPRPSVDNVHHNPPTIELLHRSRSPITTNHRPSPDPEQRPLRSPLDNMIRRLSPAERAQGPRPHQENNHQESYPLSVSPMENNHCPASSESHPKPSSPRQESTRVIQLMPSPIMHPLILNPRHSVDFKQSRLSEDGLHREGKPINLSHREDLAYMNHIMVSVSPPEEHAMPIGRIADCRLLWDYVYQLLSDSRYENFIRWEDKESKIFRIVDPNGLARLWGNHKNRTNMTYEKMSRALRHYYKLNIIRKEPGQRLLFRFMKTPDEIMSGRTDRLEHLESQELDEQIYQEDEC

Regarding AAAAGC, the binding signal with ERF is 1.15 fold enrichment (6-mer frequency, TF over GST control); in the assay with ETV3L it was 1.23 fold enrichment (6-mer frequency, TF over GST control); in the assay with ETS2, 1.15 fold enrichment (6-mer frequency, TF over GST control); with SPDEF, 1.07 fold enrichment (6-mer frequency, TF over GST control); with ETV7 it was 1.35 fold enrichment (6-mer frequency, TF over GST control); in the assay with ELF5 it was 1.26 fold enrichment (6-mer frequency, TF over GST control). In addition, the binding signal in the assay with ETV3 is 1.22 fold enrichment (6-mer frequency, TF over GST control); with ETV6, 1.26 fold enrichment (6-mer frequency, TF over GST control).
With ACGACT, the binding signal was 1.15 fold enrichment (6-mer frequency, TF over GST control) with ERF; 1.28 fold enrichment (6-mer frequency, TF over GST control) with ETV3L; 1.28 fold enrichment (6-mer frequency, TF over GST control) in the assay with ETS2; 1.19 fold enrichment (6-mer frequency, TF over GST control) in the assay with SPDEF; 1.17 fold enrichment (6-mer frequency, TF over GST control) with ETV7; 1.23 fold enrichment (6-mer frequency, TF over GST control) with ELF5. The binding signal in the assay with ETV3 is 1.22 fold enrichment (6-mer frequency, TF over GST control); with ETV6, 1.17 fold enrichment (6-mer frequency, TF over GST control).
Turning to TACGCT, the binding signal with ERF was 1.4 fold enrichment (6-mer frequency, TF over GST control); in the assay with ETV3L, 1.27 fold enrichment (6-mer frequency, TF over GST control); with ETS2, 1.22 fold enrichment (6-mer frequency, TF over GST control); in the assay with SPDEF it was 1.32 fold enrichment (6-mer frequency, TF over GST control); in the assay with ETV7, 1.31 fold enrichment (6-mer frequency, TF over GST control); with ELF5, 1.24 fold enrichment (6-mer frequency, TF over GST control). The binding signal was 1.42 fold enrichment (6-mer frequency, TF over GST control) in the assay with ETV3 and 1.28 fold enrichment (6-mer frequency, TF over GST control) in the assay with ETV6.
As for ACAATT, the binding signal with ERF was 1.25 fold enrichment (6-mer frequency, TF over GST control); in the assay with ETV3L, 1.23 fold enrichment (6-mer frequency, TF over GST control); with ETS2, 1.29 fold enrichment (6-mer frequency, TF over GST control); with SPDEF, 1.13 fold enrichment (6-mer frequency, TF over GST control); in the assay with ETV7, 1.21 fold enrichment (6-mer frequency, TF over GST control); with ELF5, 1.32 fold enrichment (6-mer frequency, TF over GST control). In addition, the binding signal with ETV3 was 1.27 fold enrichment (6-mer frequency, TF over GST control); in the assay with ETV6, 1.25 fold enrichment (6-mer frequency, TF over GST control).
With ATCCGG, the binding signal in the assay with ERF is 2.34 fold enrichment (6-mer frequency, TF over GST control); in the assay with ETV3L, 2.49 fold enrichment (6-mer frequency, TF over GST control); with ETS2, 2.66 fold enrichment (6-mer frequency, TF over GST control); with SPDEF it was 4.67 fold enrichment (6-mer frequency, TF over GST control); with ETV7, 2.25 fold enrichment (6-mer frequency, TF over GST control); with ELF5, 3.06 fold enrichment (6-mer frequency, TF over GST control). Further, the binding signal is 2.9 fold enrichment (6-mer frequency, TF over GST control) with ETV3 and 2.37 fold enrichment (6-mer frequency, TF over GST control) in the assay with ETV6.
Turning to CTTGCC, the binding signal with ERF was 1.33 fold enrichment (6-mer frequency, TF over GST control); with ETV3L, 1.31 fold enrichment (6-mer frequency, TF over GST control); in the assay with ETS2, 1.3 fold enrichment (6-mer frequency, TF over GST control); with SPDEF it was 1.44 fold enrichment (6-mer frequency, TF over GST control); with ETV7, 1.54 fold enrichment (6-mer frequency, TF over GST control); with ELF5 it was 1.29 fold enrichment (6-mer frequency, TF over GST control). Besides, the binding signal in the assay with ETV3 is 1.33 fold enrichment (6-mer frequency, TF over GST control); with ETV6 it was 1.08 fold enrichment (6-mer frequency, TF over GST control).
For GCTCCA, the binding signal with ERF is 1.26 fold enrichment (6-mer frequency, TF over GST control); with ETV3L, 1.26 fold enrichment (6-mer frequency, TF over GST control); in the assay with ETS2, 1.21 fold enrichment (6-mer frequency, TF over GST control); in the assay with SPDEF, 1.19 fold enrichment (6-mer frequency, TF over GST control); with ETV7 it was 1.19 fold enrichment (6-mer frequency, TF over GST control); with ELF5 it was 1.09 fold enrichment (6-mer frequency, TF over GST control). Besides, the binding signal with ETV3 was 1.14 fold enrichment (6-mer frequency, TF over GST control); in the assay with ETV6 it was 1.1 fold enrichment (6-mer frequency, TF over GST control).
Take ATGTCT: the binding signal is 1.38 fold enrichment (6-mer frequency, TF over GST control) in the assay with ERF; 1.27 fold enrichment (6-mer frequency, TF over GST control) with ETV3L; 1.28 fold enrichment (6-mer frequency, TF over GST control) with ETS2; 1.26 fold enrichment (6-mer frequency, TF over GST control) with SPDEF; 1.12 fold enrichment (6-mer frequency, TF over GST control) with ETV7; 1.35 fold enrichment (6-mer frequency, TF over GST control) with ELF5. In addition, the binding signal is 1.26 fold enrichment (6-mer frequency, TF over GST control) with ETV3 and 1.23 fold enrichment (6-mer frequency, TF over GST control) with ETV6.
Turning to TTTAGC, the binding signal with ERF was 1.19 fold enrichment (6-mer frequency, TF over GST control); in the assay with ETV3L it was 1.21 fold enrichment (6-mer frequency, TF over GST control); with ETS2, 1.01 fold enrichment (6-mer frequency, TF over GST control); in the assay with SPDEF it was 1.08 fold enrichment (6-mer frequency, TF over GST control); with ETV7 it was 1.03 fold enrichment (6-mer frequency, TF over GST control); with ELF5, 1 fold enrichment (6-mer frequency, TF over GST control). Further, the binding signal was 1.13 fold enrichment (6-mer frequency, TF over GST control) with ETV3 and 1.12 fold enrichment (6-mer frequency, TF over GST control) in the assay with ETV6.
